Records with an inconclusive call do not appear. Calls of active or inactive are those of the source. How the source made its calls: active means hit-call score of the fitted dose curve at least 0.9, where 1 is the maximum; inconclusive means response in the unintended direction; inactive means score below 0.9.
These molecules were tested on rainbow trout Peroxisome Proliferator-activated Receptor alpha (PPARa), gene 110490141 (assay: ATG_rtPPARa_EcoTox2: Attagene TRANS-FACTORIAL EcoTox-2 HepG2 Assay for rainbow trout Peroxisome Proliferator-activated Receptor alpha (PPARa)).
Procedure: ATG_EcoTox2 is a cell-based, multiplexed assay created by modifying the existing Attagene TRANS-FACTORIAL system to include a panel of nuclear receptors from some or all the following species: human (Homo sapiens), african clawed frog (Xenopus laevis), rainbow trout (Oncorhynchus mykiss), japanese medaka (Oryzias latipes), and zebrafish (Danio rerio). The ECOTOX2-FACTORIAL format uses HepG2, a human liver cell line, with measurements taken at 24 hours after chemical dosing in a 24-well plate. ATG_rtPPARa_EcoTox2 is one of 29 assay components calculated in the ATG_EcoTox2 assay. It is designed to make measurements of mRNA induction, a form of inducible reporter, as detected with fluorescence intensity signals by Reverse transcription polymerase chain reaction (RT-PCR) and Capillary electrophoresis technology.The assay endpoint […] was analyzed in the positive analysis fitting direction relative to DMSO as the negative control and baseline of activity. Using a type of inducible reporter, measures of mRNA for gain-of-signal activity can be used to understand the reporter gene at the transcription factor-level as they relate to the gene PPARa. Furthermore, this assay endpoint can be referred to as a primary readout, because this assay has produced multiple assay endpoints where this one serves a reporter gene function. To generalize the intended target to other relatable targets, this assay endpoint is annotated to the nuclear receptor intended target family, where the subfamily is non-steroidal.
Human liver HepG2 cells are transiently transfected with multiple reporter transcription units (MRTUs) in 6-well plates using FuGene 6 reagent (Roche; 3 ml FuGene/1 mg DNA). The MRTU constructs are regulated by a cis-regulating element (promoter). Each RTU expresses a GAL4-UAS that regulates the transcription of a nearby target reporter gene sequence. A major difference between the CIS and TRANS system is that in CIS activities of endogenous TFs are measured, whereas the TRANS assay evaluates changes in activities of exogenous, chimeric NR-Gal4 proteins. […] At the end of 24 hour incubation, total RNA was isolated using TriZol reagent (Invitrogen). The isolated RNA is then reverse-transcribed using oligo(dT) primer and Mo-MLV reverse transcriptase (Invitrogen) with DNAse I (Ambion) treatment for 30 min. The one-tenth of the produced cDNA was amplified by PCR using Taq DNA polymerase (Invitrogen) and two reporter sequence-specific primers. The PCR products were fluorescently labeled by primer extension with 6-arboxyfluorescein (6-FAM) 5'-labeled reporter sequence-specific primer (2 min at 95 C, 20 s at 68 C and 10 min at 72 C) and these products were digested with 5U of HpaI (New England Biolabs) for 2h at 37 C. The fragments were purified using Qiaquick PCR columns (Qiagen), analyzed on an ABI 3130xL genetic analyzer (Applied Biosystems) with peak positions identified by using a set of X-rhodamine (ROX)-labeled MapMarker1000 molecular weight standards (BioVentures). The raw capillary electrophoresis data was processed using Attagraph software (Attagene).

Structure (SMILES) | outcome | AC50
C=C(c1ccc(C(=O)O)cc1)c1cc2c(cc1C)C(C)(C)CCC2(C)C | inactive | 
CC(C)(Oc1ccc(CCNC(=O)c2ccc(Cl)cc2)cc1)C(=O)O |  | 41.3 µM (active)
Cc1nc(-c2ccc(C(F)(F)F)cc2)sc1C(=O)NCc1ccc(OC(C)(C)C(=O)O)cc1 |  | 0.0823 µM (active)
CC(C)(Oc1ccc(C2CC2(Cl)Cl)cc1)C(=O)O (configuration not stated) |  | 75.3 µM (active)
CC(c1cc2ccccc2s1)N(O)C(N)=O (configuration not stated) | inactive | 
Cc1cccc(Nc2cc(Cl)nc(SCC(=O)O)n2)c1C |  | 25 µM (active)
CC(C)OC(=O)C(C)(C)Oc1ccc(C(=O)c2ccc(Cl)cc2)cc1 | inactive | 
CC(C)(Oc1ccc(Cl)cc1)C(=O)O | inactive | 
CN(CCOc1ccc(CC2SC(=O)NC2=O)cc1)c1ccccn1 (configuration not stated) |  | 6.15 µM (active)
Cc1ccc(C)c(OCCCC(C)(C)C(=O)O)c1 |  | 10.4 µM (active)
C[C@]12C=CC(=O)C=C1CC[C@@H]1[C@@H]2C(=O)C[C@@]2(C)[C@H]1CC[C@]2(O)C(=O)CO | inactive | 
C[C@@H]1C[C@H]2[C@@H]3CCC4=CC(=O)C=C[C@]4(C)[C@@]3(F)[C@@H](O)C[C@]2(C)[C@@]1(O)C(=O)COP(=O)(O)O | inactive | 

Reference: PubChem BioAssay AID2284347 (EPA ToxCast)
